Results taken from PubChem BioAssay (NCI).
Compounds without any hit were thinned out: in the full panel of roughly 83,000, 20% have a hit.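 A percent growth of 40 corresponds to 60% growth inhibition; 0 means no net growth; -100 means all cells died. Active threshold: below 10.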 A number with no mark means an inactive call. The source made the active and inactive calls.

Legend:
Assay in all cases: NCI-60 one-dose screen, 48 h (100 = growth as untreated, 0 = no growth, -100 = all killed)
Details in all cases: 10 µM unless noted
SR leukemia = tested on: SR leukemia
RPMI-8226 leukemia = tested on: RPMI-8226 leukemia
OVCAR-8 ovarian = tested on: OVCAR-8 ovarian
OVCAR-5 ovarian = tested on: OVCAR-5 ovarian
OVCAR-4 ovarian = tested on: OVCAR-4 ovarian
SK-OV-3 ovarian = tested on: SK-OV-3 ovarian
IGROV1 ovarian = tested on: IGROV1 ovarian
OVCAR-3 ovarian = tested on: OVCAR-3 ovarian
HS 578T breast = tested on: HS 578T breast
NCI/ADR-RES ovarian = tested on: NCI/ADR-RES ovarian
T-47D breast = tested on: T-47D breast
BT-549 breast = tested on: BT-549 breast
MDA-MB-435 melanoma = tested on: MDA-MB-435 melanoma
SW-620 colon = tested on: SW-620 colon
MCF7 breast = tested on: MCF7 breast
HCT-116 colon = tested on: HCT-116 colon
HCC-2998 colon = tested on: HCC-2998 colon
KM12 colon = tested on: KM12 colon

Row | SMILES | growth (SR leukemia) | growth (RPMI-8226 leukemia) | growth (OVCAR-8 ovarian) | growth (OVCAR-5 ovarian) | growth (OVCAR-4 ovarian) | growth (SK-OV-3 ovarian) | growth (IGROV1 ovarian) | growth (OVCAR-3 ovarian) | growth (HS 578T breast) | growth (NCI/ADR-RES ovarian) | growth (T-47D breast) | growth (BT-549 breast) | growth (MDA-MB-435 melanoma) | growth (SW-620 colon) | growth (MCF7 breast) | growth (HCT-116 colon) | growth (HCC-2998 colon) | growth (KM12 colon)
1 | Clc1nc(N2CCC[N+]3(CC2)CC[N+]2(CCCNCC2)CC3)nc(N2CCC[N+]3(CC2)CC[N+]2(CCCNCC2)CC3)n1 (stereo unspecified) | 90.4% | 99.8% | 86% | 113% | 98.4% | 76.2% | 97.3% | 92.2% | 98.3% | 92.6% | 95% | 95.1% | 90% | 98.2% | 91.3% | 87% | 97.9% | 94.4%
2 | CN1/C(=C/C=C/c2n(Cc3ccc4ccccc4c3)c(Cl)c(Cl)[n+]2Cc2ccc3ccccc3c2)Oc2ccccc21 | 95.3% | -53.1% (active) | -86.1% (active) | -83.1% (active) | -70.7% (active) | -57.2% (active) | -80.4% (active) | -83.8% (active) | -44.4% (active) | 33.4% | -50.2% (active) | -84.8% (active) | -81.8% (active) | -79.9% (active) | -72.8% (active) | -82.2% (active) | -87.6% (active) | -80.9% (active)
3 | Cc1nc2cccc(NCc3ccc(C(=O)NO)cc3)c2c(=O)n1-c1ccccc1 | 14.8% | 18.5% | 3.81% (active) | 40% | 62.2% | 4.52% (active) | 20.4% | 43.9% | 56.8% | 19.2% | 17.5% | 73.4% | 27% | 7.22% (active) | 67.1% | -32.6% (active) | 86.3% | 29.8%
4 | CC(C)(C)c1ccc(C(=O)Nc2sc3c(c2C#N)CCC(=O)C3)cc1 | 4.39% (active) | -8.65% (active) | 16.6% | 21% | -73.8% (active) | 57.4% | 25.8% | -29.6% (active) | 30.5% | 9.31% (active) | -31.8% (active) | -11.7% (active) | 6.81% (active) | -51% (active) | 8.36% (active) | 2.24% (active) | 48.1% | 12%
5 | C=C(CNCCc1ccc(O)cc1)[C@@H]1CC[C@]2(CO)CC[C@]3(C)[C@H](CC[C@@H]4[C@@]5(C)CCC(N)C(C)(C)[C@@H]5CC[C@]43C)[C@@H]12 (stereo partly specified) | -43.9% (active) | -46.5% (active) | -56.8% (active) | 11.4% | -16.2% (active) | -6.7% (active) | -57.3% (active) | -53.5% (active) | -66% (active) | 60.4% | -65.7% (active) | 59.7% | -90.5% (active) | -81.6% (active) | -72.3% (active) | -65.9% (active) | -89.5% (active) | -60.6% (active)
6 | COc1ccc(N/N=C/c2ccc3c(c2)Sc2ccccc2N3C)cc1 | 42.2% | 78.2% | 65.9% | 53.3% | 60.7% | 87.4% | 55.8% | 77.7% | 95.1% | 79.6% | 51.9% | 96.1% | 17.6% | 27.1% | 32.3% | 53.6% | 85% | 16.9%
7 | CC(C)(C)n1cc(-c2ccnc(NCCNS(=O)(=O)c3cccc4ccccc34)c2)c(-c2cccc(O)c2)n1 | 30.1% | 27.4% | 65.9% | 84.4% | 80.1% | 81.9% | 87% | 91% | 84.6% | 77% | 31.4% | 60.5% | 78.6% | 35.8% | 49.4% | 46.5% | 66.3% | 57.5%
8 | CNc1nc2ncc(-c3c(C)noc3C)cc2n1Cc1ccccc1 | 27.9% | -2.96% (active) | 55.9% | 67.5% | 53.6% | 21% | 63.6% | 47.2% | 39.3% | 67.4% | 54.1% | 60.2% | 45.7% | 71.8% | 18.6% | 26% | 63.4% | 62.1%
9 | O=C(NCCN1CCOCC1)c1cncnc1Nc1ccc2c(ccn2Cc2ccccn2)c1 | 111% | 106% | 102% | 100% | 106% | 95.4% | 106% | 113% | 103% | 104% | 98.3% | 102% | 99.9% | 98% | 97.8% | 105% | 100% | 107%
10 | C#CCOc1ccc(C2=NN(CCCC)C3N=C(Cl)c4ncn(CCCC)c4N23)cc1OCC#C (stereo unspecified) | 79.1% | 85.2% | 85.9% | 93.6% | 86.2% | 92.3% | 99.2% | 97.2% | 80.6% | 83% | 69.6% | 90.6% | 86.7% | 88.7% | 81.8% | 83.1% | 107% | 88.3%
11 | CN(C)CCOc1nc2c3cc([N+](=O)[O-])ccc3nn2c2ccccc12 | 7.43% (active) | 41.8% | 31.5% | 58.6% | 62.4% | 34.9% | 29.8% | 63.7% | 69.8% | 37% | 46.5% | 69.6% | 82.4% | 20.4% | 16.7% | 16.7% | 54.6% | 41.9%
12 | C=C(CNCCO)[C@@H]1CC[C@]2(CO)CC[C@]3(C)[C@H](CC[C@@H]4[C@@]5(C)CCC(NCCO)C(C)(C)[C@@H]5CC[C@]43C)[C@@H]12 (stereo partly specified) | -22.9% (active) | 36.8% | 75.8% | 90.6% | 77.1% | 94.6% | 80.4% | 80% | 78.2% | 95% | 84.4% | 78.9% | 70.2% | 73.8% | 47.4% | 44.3% | 71.7% | 63.4%
13 | CN(C)CCOc1ccc(/C(=C(/CCCCCCCCCC[P+](c2ccccc2)(c2ccccc2)c2ccccc2)c2ccccc2)c2ccccc2)cc1 | -53.4% (active) | -48.3% (active) | -53.5% (active) | -97.2% (active) | -81.6% (active) | -81% (active) | -76.5% (active) | -93.9% (active) | -36.4% (active) | -69% (active) | -56.2% (active) | -78.3% (active) | -98.1% (active) | -85% (active) | -77.9% (active) | -72% (active) | -83.9% (active) | -80.9% (active)
14 | CN(CCNc1ccc(C(=N)N)cc1)c1ccc(C(=N)N)cc1 | 66.7% | 72.2% | 80.8% | 92% | 96.2% | 119% | 36.7% | 91.4% | 101% | 97.1% | 126% | 102% | 92.6% | 98.6% | 116% | 101% | 99.6% | 86.2%
15 | Oc1c(Cl)cc(Cl)c2ccc(CN3CCNCC3)nc12 | 25.6% | 39.4% | 27.5% | 82.4% | 37.7% | 52.8% | 43.3% | 42.9% | 70.4% | 5.37% (active) | 43.6% | 82.2% | 58.6% | 26.6% | 34.4% | 32.6% | 60.1% | 49.6%
16 | OC1CSSC1Cn1cnc2c(Nc3ccc(F)c(Cl)c3)ncnc21 (stereo unspecified) | 3.55% (active) | 55.7% | 96.5% | 115% | 91.4% | 107% | 93.2% | 68.5% | 103% | 93.3% | 61.4% | 119% | 63.8% | 104% | 45.7% | 74.7% | 96.4% | 73.2%
17 | Cc1ccc(Nc2oc(-c3ccccc3)nc2[P+](c2ccccc2)(c2ccccc2)c2ccccc2)cc1 | 8.76% (active) | -38.3% (active) | -27.3% (active) | 11.3% | 6.45% (active) | -33.7% (active) | -11.9% (active) | -30.7% (active) | -38.9% (active) | -52.3% (active) | -28.5% (active) | -21.5% (active) | -62.8% (active) | -48.2% (active) | -20.2% (active) | -66.4% (active) | -89.4% (active) | -51.5% (active)
